# Assay outcomes from PubChem.
# ELG1 repair inh = inhibitors of ELG1-dependent DNA repair in HEK293T cells. HEK293T ELG1-luciferase reporter, luminescence, 16 h; DNA damage induced by 5-fluorouridine. Potency, µM (top dose mostly 46.1 µM), without a hit: at the highest dose activity change, negative = inhibition, most hits filed as inhibitors. 2.3% of 330,000 active; note: potency is the fitted concentration of half-maximal effect; nearly all actives have a fitted effect of over 55% in size
#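 In this reporter screen, reduction of luminescence relative to DMSO vehicle indicated activity. Compounds and 5-fluorouridine were added together to 2,000 cells per well, incubated for 16 hr at 37 °C, then developed with ONE-Glo.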
# HT1080NT lethal = kills 2HG-producing HT-1080-NT fibrosarcoma cells; HT-1080-NT fibrosarcoma viability, CellTiter-Glo ATP luminescence, 48 h; Potency, µM (highest dose often 46.1 µM), inactives show at the highest dose activity, negative = less viability, actives largely listed as cytotoxic; 1.6% of 360,000 active;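 note: NT is the 2HG producing partner of a matched IDH1 knockdown line; potency is the fitted concentration of half-maximal effect; 0% = DMSO-treated cells and -100% = media-only wells without cells; nearly all actives have a fitted effect of over 55% in size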
#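 HT-1080-NT fibrosarcoma cells (2HG-overproducing), 750 cells/well in RPMI with 5% FBS, dosed after 2 h and incubated 48 h at 37C. CellTiter-Glo luminescence normalized to DMSO and no-cell wells; concentration-response curves fitted and classed.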
# TDP1 cell noCPT = qHTS for Inhibitors of human tyrosyl-DNA phosphodiesterase 1 (TDP1): qHTS in cells in absence of CPT; DT40 Tdp1-/- hTDP1 cells, no CPT, ATP luminescence, 48 h; 15% of 420,000 active; Potency, µM (series often up to 46.2 µM), for inactives: at the highest dose activity change, negative = growth inhibition, hits mostly inhibitors; note: potency is the fitted concentration of half-maximal effect; nearly all actives have a fitted effect of over 55% in size
#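 Readout: luminescence from CellTiter-Glo after 30 min in the dark at RT. Cells: DT40 Tdp1-/- with stable hTDP1, 400/well. Exposure: compounds alone, ≥48 hr, 37 °C.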
# DT40 TDP1 CPT = DT40-hTDP1 cell growth loss with CPT; chicken DT40 Tdp1-/-;hTDP1 cells + 20 nM CPT, ATP luminescence, 48 h; 12% of 420,000 active; Potency, µM (top dose mostly 46.2 µM), inactives show at the highest dose activity change, negative = growth inhibition, usual class: inhibitors; note: potency is the fitted concentration of half-maximal effect; nearly all actives have a fitted effect of over 55% in size
#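 Cell growth measured by CellTiter-Glo luminescence after a minimum 48 h, 37 C compound exposure with 20 nM CPT in Tdp1-knockout DT40 cells stably expressing hTDP1, seeded 400/well; qHTS titration format.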
# HT1080 IDH1KD tx = toxicity to HT-1080 IDH1 knockdown cells (counter line) | Potency, µM (titrated, usually from 46.1 µM), for inactives: at the highest dose activity, negative = toxicity, most hits filed as cytotoxic | AID 686971 | 2% of 360,000 active | HT-1080 IDH1 knockdown viability, ATP luminescence, 48 h;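 note: potency is the fitted concentration of half-maximal effect; 0% = DMSO wells and -100% = cell-free medium wells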
#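 Knockdown cells (IDH1KD HT-1080) received compounds 2 h after plating at 750 cells/well and were kept 48 h at 37 °C in 5% FBS RPMI. A CellTiter-Glo luminescence read gave % activity for curve fitting.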
# IL-1B inflam inh = inflammasome signaling inhibition, IL-1 beta readout | 4.7% of 360,000 active | AID 743279 | THP-1 LPS/ATP IL-1B secretion, AlphaLISA, 16 h; active compounds read low | activity change, % at 57.5 µM; in the data active = activity change below about -50%; inconclusive = mostly about -30% to -49%
#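 THP-1 cells pretreated 1 hr with compounds (up to 57.5 uM final), then stimulated with LPS (250 ng/mL final) plus ATP (1.25 mM final); secreted IL-1B measured by AlphaLISA after 16 hr, decreased signal indicating inhibition.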
# * = called active by the depositor; ? = inconclusive; . = no result shown. This is a sample that favours compounds with a hit; in the whole collection about 19% have one here. Unless noted, calls come from the whole dose curve; as a rule, active = well fitted curve in the direction sought with a large enough effect; inconclusive = small, poorly fitted or top-dose-only effect, or another doubt; inactive = no such curve, though single readings can be large; an effect the other way counts as inactive or inconclusive. Unless noted, % is set by controls: 0 for no effect and ±100 for the full control effect.
SMILES,ELG1 repair inh,HT1080NT lethal,TDP1 cell noCPT,DT40 TDP1 CPT,HT1080 IDH1KD tx,IL-1B inflam inh
O=C(CSc1ncnc2ccccc12)Nc1cccc(S(=O)(=O)N2CCOCC2)c1,10%,-4%,16µM*,-19%,-10%,?
COc1ccc2[nH]c(C)c(CCNC(=S)Nc3cc(C)cc(C)c3)c2c1,-12%,2%,?,?,-1%,-13
Cc1cc(C)c(NS(=O)(=O)c2cc(-c3cnc(C4CC4)o3)ccc2C)c(C)c1,.,.,?,-21%,.,.
Cc1ccc2cc3cc(C(=O)N4CC(C)CC(C)C4)oc3nc2c1 (stereo not given),?,-20%,23µM*,?,-21%,-53*
Cc1nn(C)c(C)c1N1C(=O)c2cccc3c(N)ccc(c23)C1=O,6%,10%,-10%,-26%,5%,3
COc1ccccc1CNC(=O)Cc1c(C)c2cc3c(C)coc3c(C)c2oc1=O,.,.,12µM*,16µM*,.,.
O=[N+]([O-])c1ccccc1/C=N/Nc1nnc(-c2ccccc2)c(-c2ccccc2)n1,-13%,7%,1.6µM*,2.1µM*,19%,10
Cc1cccc(C)c1NC(=O)COC(=O)c1ccc2c(c1)OCO2,8%,12%,?,-4%,5%,-4
COc1ccc(CNC(=O)COc2cc3c(c4oc(=O)cc(C)c24)CCC(C)(C)O3)cc1OC,?,2%,23µM*,21µM*,1%,?
CN(C)c1ccc(-c2ccnc3c2CC(C)(C(=O)NCc2ccncc2)O3)cc1 (stereo not given),.,-5%,?,?,0%,3
Cc1cccc(C)c1OCCNC(=O)c1ccc2ccccc2n1,?,-2%,16µM*,21µM*,-9%,38
COc1ccc([C@H]2C[C@@H](n3cc(C4CC4)nn3)[C@H](O)CN2CC2CCCCC2)cc1,.,?,21µM*,?,?,-55*
COc1ccc(Cl)cc1NC(=O)CN1CCc2ccccc2C1,?,-12%,-4%,-30%,9%,-81*
O=C1COc2ccc(-c3csc(-c4ccc(F)cc4)n3)cc2N1,.,.,-11%,?,.,.
Cc1ccc(C(=O)C[n+]2ccc3ccccc3c2)cc1,?,-3%,15µM*,?,-11%,20
CC1CC1C(=O)N(C)CC(=O)Nc1cccc(F)c1 (stereo not given),12%,16%,-5%,-11%,15%,4
COc1cccc(CN2CCN(C(=O)c3cc(-c4ccccn4)nc4ccc(Cl)cc34)CC2)c1,0%,-19%,18µM*,?,-1%,54
O=C(Cn1nc(-c2ccccc2)nc(Cc2ccccc2)c1=O)Nc1ccc(Cl)cc1,.,.,-10%,-5%,.,.
COc1cc(CC(=O)OCC(=O)NCC(C)C)cc(OC)c1OC,-1%,1%,-4%,16%,-2%,10
CCCN1CCN(C(=O)Nc2cccc(C(F)(F)F)c2)CC1,29%,0%,-14%,-24%,6%,-9
CCc1ccccc1NC(=O)Cn1c(=O)n(Cc2ccccc2)c(=O)c2c(C)c(C(=O)N(C)C)sc21,.,.,-9%,?,.,.
